# Bioassay records deposited in PubChem BioAssay by National Center for Advancing Translational Sciences (NCATS).
# The entries come from a sample that favours hits as a whole.
# KDM5B inhibitor: inhibitors of human KDM5B histone demethylase. Q9UGL1. KDM5B demethylase, FDH-coupled NADH fluorescence (FDH is formaldehyde dehydrogenase). Potency, µM (highest dose often 57.7 µM), usual class: inhibitors. 220,000 compounds, 2.6% hits; active means well fitted inhibition curve with a large enough effect; further: 0% is about no effect; nearly all actives have a fitted effect of over 70% in size
# Target sequence (Q9UGL1 whole entry, looked up): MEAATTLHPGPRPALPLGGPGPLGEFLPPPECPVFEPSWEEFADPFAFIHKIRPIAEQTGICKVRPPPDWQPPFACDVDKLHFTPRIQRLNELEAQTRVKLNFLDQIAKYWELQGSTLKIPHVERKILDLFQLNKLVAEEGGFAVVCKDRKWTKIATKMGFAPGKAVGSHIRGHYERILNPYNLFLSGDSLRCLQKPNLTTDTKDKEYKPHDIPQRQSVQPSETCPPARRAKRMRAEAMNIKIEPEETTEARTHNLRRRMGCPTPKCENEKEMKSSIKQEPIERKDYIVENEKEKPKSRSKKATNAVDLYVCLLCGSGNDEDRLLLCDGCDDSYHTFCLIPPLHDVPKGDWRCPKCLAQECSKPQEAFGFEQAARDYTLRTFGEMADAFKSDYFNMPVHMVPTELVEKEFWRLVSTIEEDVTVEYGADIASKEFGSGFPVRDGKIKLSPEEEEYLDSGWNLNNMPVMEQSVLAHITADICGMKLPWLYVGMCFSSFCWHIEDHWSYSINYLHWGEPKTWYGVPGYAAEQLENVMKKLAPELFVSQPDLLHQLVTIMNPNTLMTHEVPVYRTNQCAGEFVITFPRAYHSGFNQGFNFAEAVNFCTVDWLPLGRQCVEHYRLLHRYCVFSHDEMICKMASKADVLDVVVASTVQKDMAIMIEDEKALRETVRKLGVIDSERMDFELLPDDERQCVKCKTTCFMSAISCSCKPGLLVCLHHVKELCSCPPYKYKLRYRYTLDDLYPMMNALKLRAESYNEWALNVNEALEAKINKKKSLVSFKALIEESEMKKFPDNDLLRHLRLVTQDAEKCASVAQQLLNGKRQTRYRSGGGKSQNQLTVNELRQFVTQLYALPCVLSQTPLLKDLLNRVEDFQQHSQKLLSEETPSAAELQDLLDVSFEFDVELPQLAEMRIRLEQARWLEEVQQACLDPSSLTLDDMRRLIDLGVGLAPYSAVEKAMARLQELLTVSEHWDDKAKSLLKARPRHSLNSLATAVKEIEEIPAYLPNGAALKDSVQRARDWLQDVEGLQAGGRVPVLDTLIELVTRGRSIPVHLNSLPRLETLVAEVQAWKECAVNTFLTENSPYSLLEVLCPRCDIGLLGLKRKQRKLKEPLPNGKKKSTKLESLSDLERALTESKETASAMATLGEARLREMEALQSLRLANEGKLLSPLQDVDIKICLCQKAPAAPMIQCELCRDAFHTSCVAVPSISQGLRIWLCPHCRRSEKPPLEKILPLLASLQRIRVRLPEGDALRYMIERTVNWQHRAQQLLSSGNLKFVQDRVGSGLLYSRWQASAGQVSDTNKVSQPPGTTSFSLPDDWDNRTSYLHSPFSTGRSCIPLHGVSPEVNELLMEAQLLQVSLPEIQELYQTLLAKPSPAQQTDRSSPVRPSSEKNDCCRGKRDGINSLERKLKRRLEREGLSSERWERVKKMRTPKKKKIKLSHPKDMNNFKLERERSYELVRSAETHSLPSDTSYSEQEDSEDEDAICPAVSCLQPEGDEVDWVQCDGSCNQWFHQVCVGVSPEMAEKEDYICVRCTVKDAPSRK
#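 Compound dilutions met 200 nM (final) KDM5BΔAP for 10 min at room temperature before substrate addition. The substrate mix held 12.5 µM H3K4me3 with cofactors 25 µM α-ketoglutarate and 50 µM Fe²⁺. NADH signal gain over 30 min defined activity.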
# * hit, by the source's call; i = inactive. Potency means the concentration at half of the fitted maximal effect.
SMILES,KDM5B inhibitor
Clc1ccc2nc(-c3nc(C4CCOC4)no3)cn2c1 (centres undefined),22.4µM*
O=C(CCc1nc2ccccc2s1)NCc1cccc(C(F)(F)F)c1,i
O=c1oc(-c2ccccc2)cc(-c2ccccc2)c1-c1ccccc1,i
CC(C)NC(=O)c1ccnc(-c2ccccc2S(=O)(=O)NC(C)(C)C)c1,i
O=C1[C@H]2CN(Cc3cc(Cl)ccc3F)C[C@H]2C(=O)N1CCc1ccccc1,i
COc1ccc(CC(=O)Nc2cccc(-c3ccc4nnc(C)n4n3)c2)cc1,i
COc1ccc(-c2onc(C)c2C(=O)NCc2c(OC)cc(OC)cc2OC)cc1,i
COCCNC(=O)c1ccc2c(c1)N(C)C(CC(=O)N1CCC(C)CC1)CO2 (centres undefined),20µM*
CCNC(=S)N/N=C/c1ccccc1F,i
COc1ccc(-c2nc3cc(C)ccc3cc2CN2CCC(NC(C)=O)C2)cc1 (centres undefined),20µM*
CCOC(=O)C1CCN(C(=O)c2cn3ccnc(-c4ccc(C)cc4)c3n2)CC1,i
Cc1ccc(C)c(NC(=O)Cn2ccn3nc(-c4ccc(F)cc4)c(CO)c3c2=O)c1,17.8µM*
O=C(Nc1ccc(-c2nnc3n2CCCC3)cc1)c1ccc(F)cc1,i
Cc1cc(C)nc(SCc2ccc(-c3nc(C4CCOC4)no3)o2)n1 (centres undefined),i
O=C(O)C(c1c[nH]c2cc(Cl)ccc12)N1CCN(C/C=C/c2ccccc2)CC1 (centres undefined),i
CC(C)Sc1ccc(C(=O)NCC(O)c2ccccc2)cc1 (centres undefined),i
CC(Nc1ccc(S(N)(=O)=O)cc1[N+](=O)[O-])c1ccco1 (centres undefined),i
Cn1nc(OC(C)(C)C(=O)NCCOc2ccccc2)c2cc(CN3CCCC3)ccc21,39.8µM*
CCn1c(CO)nnc1C1CC(NC(=O)Cn2cnc3ccccc3c2=O)C1 (centres undefined),i
O=C(NC1CCCCC1)[C@@H]1Cc2nc[nH]c2CN1Cc1ccc(C(F)(F)F)cc1,i
CC(NC(=O)c1ccoc1)C(=O)Nc1cccnc1N1CCCCC1 (centres undefined),i
C/C(Cl)=C/C[N+](C)(C/C=C(\C)Cl)Cc1ccccc1 (centres undefined),i
Cc1ccc(CC(=O)N[C@@H]2CN(c3ccncn3)C[C@H]2CN(C)C)cc1,i
O=c1c2cc(-c3ccc(F)cc3)nn2ccn1CC(O)c1ccc(F)cc1 (centres undefined),20µM*
COc1cc(OC)c(NS(=O)(=O)c2cc(C(=O)N3CCCCC3)ccc2C)cc1Cl,i
SMILES,KDM5B inhibitor
CN1CC(=O)N(C2CCCNCC2)Cc2c1ncnc2N1CCNC(=O)C1 (centres undefined),i
CCOc1ccccc1C(=O)NC1CCN(c2cc(-c3ccc(Cl)cc3)[nH]n2)CC1,i
CN(CCc1ccncc1)Cc1ccc(C#N)cc1,i
CCc1nc2ccccc2c(NC(=O)CNC(C)(C)C)c1C,i
CCCCNC(=O)C1c2ccccc2C(=O)N(CCOC)C12CCCCC2 (centres undefined),i
COc1ccc(-c2[nH]nc3ncc(-c4ccc(CO)cc4)nc23)cc1F,i
Cc1ccc(C(=O)Nc2cc(S(=O)(=O)N3CCCCC3)ccc2Oc2ccccc2)cn1,i
COc1cccc(CN2C[C@@H](CO)[C@H](c3ccccn3)C2)c1,i
Cc1nn2c(c1-c1ccccc1OCc1ccccc1)N(CC1CC1)CCC2,35.5µM*
Cc1cccc(-c2noc([C@@H]3Cc4nc[nH]c4CN3C(=O)NC(C)C)n2)c1,8.91µM*
Cc1cc(=O)n(CC(=O)Nc2ccccc2C)c(N(C)Cc2ccccc2)n1,i
CCOc1ccccc1C(=O)NC1CCN(c2cc(-c3ccc(OC)cc3)[nH]n2)C1 (centres undefined),12.6µM*
O=C(NCc1ccoc1)Nc1cccc(C(=O)N2CCCC2)c1,i
NC(=O)CSc1nnc(-c2ccccc2Cl)n1-c1cccc(C(F)(F)F)c1,i
CNc1nccnc1-c1ccccc1S(=O)(=O)NC(C)(C)C,28.2µM*
CC(=O)Nc1cc(C(=O)NCc2ccccc2C)c2ccc(C)nc2c1,25.1µM*
O=C(CCc1cc(Cl)no1)N(CCS(=O)(=O)N1CCCC1)Cc1ccncc1,i
Cc1ccc(S(=O)(=O)N2CCC(n3c(C)nc4cccnc43)CC2)cc1,i
CCN(C(=O)CCNC(=O)c1ccccc1C)C12CC3CC(CC(C3)C1)C2,i
CN1CCN(c2cc(=O)c3ccnc(Nc4ccc(F)c(Cl)c4)c3o2)CC1,i
N#Cc1ccc(S(=O)(=O)N2CCc3c(nc(-c4ccc(F)cc4)[nH]c3=O)C2)cc1,i
COc1ccc(Cl)cc1C(=O)Nc1ccc(-n2cnnn2)cc1,i
COc1ccc(-c2cc3c(nc2-c2ccccc2)nc(C(=O)NCCN(C)C)n3C)cn1,i
COC(=O)c1ccc(OCc2cc(Br)ccc2OC)cc1,i
CC(C)C(=O)Nc1ccc(S(=O)(=O)NCCn2nc(-c3ccccc3)ccc2=O)cc1,i
SMILES,KDM5B inhibitor
Cn1ncc(CN2CCCC23CCN(c2ccc(C(F)(F)F)cn2)CC3)c1C1CC1,22.4µM*
CCN(CC)C(=O)CSc1nc(N2CCCC2)c2c(c1C#N)CCCC2,i
Cc1ccc(S(=O)(=O)N(CC(=O)O)Cc2ccc(Cl)c(Cl)c2)cc1,i
COC(=O)CNC(=O)COC(=O)c1cc(=O)c2ccccc2o1,i
CC(C)c1noc(-c2cccn3c(CNC(=O)c4ccc(F)cc4Cl)nnc23)n1,25.1µM*
O=C(Oc1ccc2c(-c3cc4cc(Br)ccc4oc3=O)cc(=O)oc2c1)N1CCOCC1,i
CC1CCN(C(=O)c2ccccc2OCC2CCCN(Cc3ccncc3F)C2)CC1 (centres undefined),i
CCONC(=O)COc1cccc(C(C)C)c1,i
COc1cc(CNCC2CCNCC2)ccc1OCc1ccccc1Cl,i
COc1ccc(S(=O)(=O)N2CCc3nn(C)c(=O)n3CC2)cc1Cl,i
C#CCNC(=O)c1nc(-c2ccccc2OC)c2ccccn12,100µM*
CC(=O)c1ccc(NC(=O)Cn2ccn3nc4c(c3c2=O)CCCC4)cc1,i
O=C(Cn1ccn2nc(-c3ccc(F)cc3)c(CO)c2c1=O)NCc1ccc(Cl)cc1,i
CN1CCC(NC(=O)C(C)(C)Oc2nn(CCOc3ccccc3)c3ccccc23)CC1,i
CC(C)Oc1cccc(C(=O)Nc2cc(Cl)cc(Cl)c2)c1,i
O=S(Cc1ccc(Cl)cc1)Cc1c(Cl)cccc1Cl (centres undefined),i
COc1ccccc1CCNC(=O)c1sc(NCc2ccccc2)nc1C,i
CCOc1ncccc1C(=O)N1CCc2onc(-c3ccccc3F)c2C1,i
CC(C)CCN(C(=O)CN1c2ccccc2CC1C)c1c(N)n(Cc2ccccc2)c(=O)[nH]c1=O (centres undefined),i
CN1CCC(N(C)CCN(C)C(=O)Nc2ccccc2C(F)(F)F)CC1,i
COc1ccc(NC2(c3nnnn3-c3ccc(C(C)C)cc3)CCCC2)cc1,i
Cc1c(-c2ccccc2)oc2c(C(=O)NC3CC3)cccc2c1=O,i
CC(C)c1ccccc1NC(=O)c1nn(Cc2ccccc2)c(=O)c2ccccc12,i
COC(=O)[C@@H]1Cc2c([nH]c3ccccc23)[C@H]2C[C@@H](NC(C)C)C[C@@H](c3ccccc3)N21,11.2µM*
CC(NC(=O)c1cc(=O)c2ccccc2o1)c1ccc(-c2ccccc2)cc1 (centres undefined),i
SMILES,KDM5B inhibitor
O=C(NCc1ccc(Cl)cc1)c1noc(-c2ccc(F)cc2)n1,i
O=C(Nc1ccc(F)cc1F)c1ccc(S(=O)(=O)C2CCS(=O)(=O)C2)cc1 (centres undefined),i
COc1ccccc1-c1noc(CCCC(=O)Nc2ccc(S(=O)(=O)N3CCC(C)CC3)cc2)n1,i
Cc1oc(-c2ccccc2)nc1C(=O)NCC(c1ccccc1)N1CCCC1 (centres undefined),i
O=C(CCC(=O)c1ccc(F)cc1)Nc1ccccc1-c1ccccc1,i
COc1cccc(/C=N/NC(=O)c2cnccn2)c1OC,i
Cc1cc(=O)n(CC(=O)N[C@@H]2CCOC[C@H]2Oc2ccccn2)nc1C,i
COc1cc(/C=C2/NC(=O)NC2=O)ccc1OCc1cccc(F)c1,i
